Test results reported in PubChem BioAssay AID1159580 (chemical genetic matrix, 2015).
“And” between values parts separate entries of the source, which are not always exact repeats. Equal values may be shown once. In all, about 5,500 compounds went through this assay and about 2,000 (36%) were called active. Another 18% or so got no clear call; they are omitted. Rule as the data show it: active = normalized growth mostly below about 0.91 (no sharp cut-off); inconclusive = no clear call, values can overlap the other calls; inactive = mostly above about 0.92. The list shows a part of the results.

Experiment: chemical genetic growth profiling, strain panel (AID 1159580);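 also: tested at 20 µM; growth read once vehicle control cultures reached saturation at 30 °C; 1 = growth at the plate median or of vehicle wells; lower values mean less growth of the strain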
Conditions: S. cerevisiae deletion strains, growth OD
[1] = locus YHR030C, strain SLT2, active compounds read low
[2] = locus YHR079C, strain IRE1, active compounds read low
[3] = locus YJL095W, strain BCK1, active compounds read low
[4] = locus YJR066W, strain TOR1, active compounds read low
[5] = locus YLR113W, strain HOG1, active compounds read low
[6] = locus YMR263W, strain SAP30, active compounds read low
[7] = locus YMR307W, strain GAS1, active compounds read low
[8] = locus YNL183C, strain NPR1, active compounds read low
[9] = locus YOR231W, strain MKK1, active compounds read low
[10] = locus YPL241C, strain CIN2, active compounds read low
[11] = locus YPL256C, strain CLN2, active compounds read low

Measured: normalized growth

NCCCNCCCCNCCCN
inactive: locus YAL040C, strain CLN3, active compounds read low 0.997 | locus YCL061C, strain MRC1 (second series), active compounds read low 1.01 | locus YDR363W, strain ESC2, active compounds read low 1.02 | locus YER002W, strain NOP16, active compounds read low 1.02 | locus YGR078C, strain PAC10, active compounds read low 1.01 | [1] 1.01 | [2] 0.994 | [3] 0.98 | [4] 0.925 | [5] 0.975 | [6] 0.995 | [7] 1.01 | locus YNL128W, strain TEP1, active compounds read low 0.962 | locus YNL175C, strain NOP13, active compounds read low 0.978 | [8] 0.93 | locus YNL197C, strain WHI3, active compounds read low 0.992 | locus YNL224C, strain SQS1, active compounds read low 0.986 | locus YOR083W, strain WHI5 (second series), active compounds read low 0.994 | [9] 0.999 | [10] 1 | [11] 1.02

CC(C)=CC1C(C(=O)O)C1(C)C (stereo not given)
inactive: locus YAL013W, strain DEP1, active compounds read low 0.988 | locus YAL021C, strain ccr4, active compounds read low 0.989 | locus YAL026C, strain drs2, active compounds read low 0.962 | locus YAL030W, strain snc1, active compounds read low 0.976 | locus YBL061C, strain skt5, active compounds read low 0.963 | locus YBR009C, strain hhf1, active compounds read low 0.939 | locus YBR021W, strain FUR4, active compounds read low 1.03 | locus YBR023C, strain chs3, active compounds read low 0.966 | locus YBR171W, strain sec66, active compounds read low 0.96 | locus YBR229C, strain ROT2, active compounds read low 0.996 | locus YBR231C, strain swc5, active compounds read low 0.985 | locus YBR279W, strain paf1, active compounds read low 0.976 | locus YCL011C, strain gbp2, active compounds read low 0.962 | locus YCL016C, strain dcc1, active compounds read low 0.987 | locus YCL029C, strain bik1, active compounds read low 0.981 | locus YCL061C, strain MRC1, active compounds read low 0.987 | locus YCL069W, strain vba3, active compounds read low 0.972 | locus YCR088W, strain abp1, active compounds read low 0.983 | locus YDL005C, strain med2, active compounds read low 0.976 | locus YDL035C, strain GPR1, active compounds read low 0.998 | locus YDL040C, strain nat1, active compounds read low 0.965 | locus YDL074C, strain BRE1, active compounds read low 1.01 | locus YDL101C, strain DUN1, active compounds read low 1.02 | locus YDL185W, strain tfp1, active compounds read low 0.954 | locus YDL192W, strain arf1, active compounds read low 0.966 | locus YDR001C, strain nth1, active compounds read low 0.962 | locus YDR069C, strain doa4, active compounds read low 0.967 | locus YDR101C, strain arx1, active compounds read low 0.979 | locus YDR137W, strain rgp1, active compounds read low 0.97 | locus YDR150W, strain NUM1, active compounds read low 0.983 | locus YDR159W, strain sac3, active compounds read low 0.959 | locus YDR162C, strain NBP2, active compounds read low 1.08 | locus YDR195W, strain ref2 0.997 | locus YDR297W, strain sur2, active compounds read low 0.979 | locus YDR318W, strain mcm21, active compounds read low 0.977 | locus YDR334W, strain swr1, active compounds read low 0.976 | locus YDR335W, strain msn5, active compounds read low 0.977 | locus YDR388W, active compounds read low 0.98 | locus YDR392W, strain spt3, active compounds read low 0.883 | locus YDR502C, strain sam2, active compounds read low 1.01 | locus YEL003W, strain gim4, active compounds read low 0.971 | locus YEL037C, strain rad23, active compounds read low 0.966 | locus YEL061C, strain CIN8 (second series), active compounds read low 0.967 | locus YEL061C, strain CIN8, active compounds read low 0.996 | locus YER015W, strain faa2, active compounds read low 0.983 | locus YER016W, strain bim1, active compounds read low 0.982 | locus YER110C, active compounds read low 0.951 | locus YER111C, strain swi4, active compounds read low 0.972 | locus YER155C, strain BEM2 (second series), active compounds read low 0.972 | locus YER155C, strain BEM2, active compounds read low 0.999 | locus YER167W, strain BCK2, active compounds read low 0.997 | locus YFR010W, strain ubp6, active compounds read low 0.972 | locus YGL078C, strain dbp3, active compounds read low 0.991 | locus YGL086W, strain mad1, active compounds read low 0.967 | locus YGL167C, strain pmr1, active compounds read low 0.969 | locus YGL173C, strain kem1, active compounds read low 0.959 | locus YGL227W, strain vid30, active compounds read low 0.968 | locus YGL240W, strain doc1, active compounds read low 0.974 | locus YGL248W, strain PDE1, active compounds read low 1.04 | locus YGL253W, strain hxk2, active compounds read low 0.993 | locus YGR135W, strain pre9, active compounds read low 1 | locus YGR229C, strain SMI1, active compounds read low 1.05 | locus YGR252W, strain gcn5, active compounds read low 1.15 | locus YHR013C, strain ard1, active compounds read low 0.956 | locus YHR027C, strain rpn1, active compounds read low 0.973 | [1] 0.992 and 0.957 | locus YHR079C, strain IRE1 (second series), active compounds read low 0.988 | [2] 0.957 | locus YHR094C, strain hxt1, active compounds read low 0.968 | locus YHR129C, strain ARP1, active compounds read low 0.997 | locus YHR142W, strain chs7, active compounds read low 1.02 | locus YHR200W, strain rpn10, active compounds read low 0.979 | locus YIL066C, strain RNR3, active compounds read low 1.02 | locus YIL073C, strain SPO22, active compounds read low 0.967 | locus YIL125W, strain kgd1, active compounds read low 0.98 | locus YIR030C, strain dcg1, active compounds read low 0.979 | locus YJL092W, strain hpr5, active compounds read low 0.985 | locus YJL095W, strain BCK1 (second series), active compounds read low 0.985 | [3] 1.08 and 0.996 | locus YJL115W, strain asf1, active compounds read low 0.975 | locus YJL129C, strain trk1, active compounds read low 0.981 | locus YJL134W, strain LCB3, active compounds read low 0.99 | locus YJL154C, strain vps35, active compounds read low 0.96 | locus YJL164C, strain tpk1, active compounds read low 1.01 | locus YJL166W, strain qcr8, active compounds read low 0.979 | locus YJL168C, strain set2, active compounds read low 0.991 | locus YJL187C, strain SWE1 (second series), active compounds read low 1.04 | locus YJL187C, strain SWE1, active compounds read low 0.972 | locus YJR043C, strain POL32, active compounds read low 1.04 | [4] 0.905 | locus YKL009W, strain mrt4, active compounds read low 0.963 | locus YKL068W, active compounds read low 0.988 | locus YKL085W, strain MDH1 (second series), active compounds read low 0.971 | locus YKL085W, strain MDH1, active compounds read low 0.971 | locus YKL160W, strain elf1, active compounds read low 1.04 | locus YKL190W, strain CNB1, active compounds read low 0.991 | locus YKR001C, strain vps1, active compounds read low 0.973 | locus YKR026C, strain gcn3, active compounds read low 0.977 | locus YKR091W, strain srl3, active compounds read low 0.973 | locus YLL001W, strain dnm1, active compounds read low 0.999 | locus YLL026W, active compounds read low 0.982 | locus YLL041C, strain sdh2, active compounds read low 0.984 | locus YLR027C, strain aat2, active compounds read low 0.987 | locus YLR039C, strain RIC1, active compounds read low 1.04 | locus YLR058C, strain SHM2, active compounds read low 1.02 | locus YLR102C, strain apc9, active compounds read low 0.957 | [5] 1.04 | locus YLR221C, strain rsa3, active compounds read low 1 | locus YLR258W, strain gsy2, active compounds read low 0.963 | locus YLR262C, strain YPT6 (second series), active compounds read low 1 | locus YLR262C, strain YPT6, active compounds read low 1.04 | locus YLR268W, strain sec22, active compounds read low 0.972 | locus YLR320W, strain mms22, active compounds read low 0.989 | locus YLR330W, strain CHS5, active compounds read low 0.984 | locus YLR342W, strain FKS1 (second series), active compounds read low 1.03 | locus YLR342W, strain FKS1, active compounds read low 0.959 | locus YLR357W, strain rsc2, active compounds read low 0.963 | locus YLR370C, strain arc18, active compounds read low 0.976 | locus YLR371W, strain rom2, active compounds read low 0.968 | locus YLR384C, strain iki3, active compounds read low 0.981 | locus YLR418C, strain cdc73, active compounds read low 1.02 | locus YML016C, strain PPZ1, active compounds read low 0.999 | locus YML032C, strain rad52, active compounds read low 1 | locus YML120C, strain ndi1, active compounds read low 0.987 | locus YML124C, strain tub3, active compounds read low 0.973 | locus YMR058W, strain fet3, active compounds read low 0.966 | locus YMR078C, strain ctf18, active compounds read low 0.975 | locus YMR125W, strain sto1, active compounds read low 0.914 | locus YMR129W, active compounds read low 0.965 | locus YMR205C, strain PFK2, active compounds read low 0.932 | locus YMR223W, strain ubp8, active compounds read low 0.988 | locus YMR231W, strain pep5, active compounds read low 0.968 | [6] 1.01 | [7] 1.24 | locus YNL067W, strain RPL9B, active compounds read low 1.05 | locus YNL071W, strain lat1, active compounds read low 0.977 | locus YNL153C, strain GIM3, active compounds read low 1.05 | [8] 0.971 | locus YNL209W, strain ssb2, active compounds read low 0.977 | locus YNL233W, strain BNI4, active compounds read low 1.07 | locus YNL248C, strain rpa49, active compounds read low 1.01 | locus YNL250W, strain rad50, active compounds read low 0.965 | locus YNL271C, strain bni1, active compounds read low 0.973 | locus YNL298W, strain CLA4, active compounds read low 0.99 | locus YNL307C, strain MCK1, active compounds read low 0.988 | locus YNL322C, strain KRE1 (second series), active compounds read low 0.973 | locus YNL322C, strain KRE1, active compounds read low 0.998 | locus YNR049C, strain mso1, active compounds read low 0.966 | locus YNR052C, strain pop2, active compounds read low 0.972 | locus YOL006C, strain TOP1, active compounds read low 1.06 | locus YOL012C, strain htz1 1.34 | locus YOL147C, strain pex11, active compounds read low 0.989 | locus YOR001W, strain rrp6, active compounds read low 1.01 | locus YOR061W, strain CKA2, active compounds read low 1.01 | locus YOR069W, strain VPS5, active compounds read low 0.992 | locus YOR070C, strain gyp1, active compounds read low 0.985 | locus YOR080W, strain dia2, active compounds read low 0.965 | locus YOR083W, strain WHI5, active compounds read low 1.05 | locus YOR106W, strain vam3, active compounds read low 1.01 | locus YOR136W, strain idh2, active compounds read low 0.979 | locus YOR144C, strain elg1, active compounds read low 1 | locus YOR184W, strain ser1, active compounds read low 0.963 | [9] 0.954 | locus YOR265W, strain rbl2, active compounds read low 0.986 | locus YOR270C, strain vph1, active compounds read low 0.975 | locus YOR290C, strain snf2, active compounds read low 0.925 | locus YOR316C, strain cot1, active compounds read low 0.974 | locus YPL051W, strain arl3, active compounds read low 1 | locus YPL055C, strain LGE1, active compounds read low 1.06 | locus YPL078C, strain atp4, active compounds read low 1 | locus YPL106C, strain sse1, active compounds read low 0.972 | locus YPL240C, strain hsp82, active compounds read low 0.997 | [10] 0.998 | [11] 0.975 | locus YPR119W, strain clb2, active compounds read low 0.96 | locus YPR141C, strain kar3, active compounds read low 0.969 | locus YPR163C, strain tif3, active compounds read low 0.992 | locus YPR167C, strain met16, active compounds read low 0.941 | strain wtn01, active compounds read low 0.979
